Assay outcomes as filed in PubChem BioAssay.
BAZ2B block – qHTS Assay for Inhibitors of BAZ2B. Bromodomain adjacent to zinc finger domain protein 2B (Homo sapiens), Q9UIF8. AlphaScreen BAZ2B-H3K14Ac peptide displacement. Potency, µM (titrated, usually from 114 µM), actives largely listed as inhibitors. 360,000 compounds, 4.4% hits. AID 504333, 2011; note: nearly all actives have a fitted effect of over 60% in size
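AlphaScreen luminescence quantifies BAZ2B engagement of H3K14Ac peptide; the protein and biotinylated peptide are both at 50 nM final, buffer PBS pH 7.4 with 0.01% Tween-20, all steps at room temperature.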
HP1b binding inh – HTS for Inhibitors of HP1-beta Chromodomain Interactions with Methylated Histone Tails. Chromobox protein homolog 1 (Homo sapiens), P83916. AlphaScreen HP1-beta / biotin-H3K9me3 peptide binding. Potency, µM (top dose mostly 114 µM), most hits filed as inhibitors. 390,000 compounds, 0.56% hits. AID 540317, 2011; note: nearly all actives have a fitted effect of over 70% in size
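Compound inhibition of the preformed complex between 50 nM HP1-beta and 50 nM biotinylated H3K9me3 peptide was read by AlphaScreen. Buffer was PBS pH 7.4 with 0.01% Tween-20. Incubations ran 30 min at room temperature, with 10 ug/mL donor/acceptor beads.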
JMJD2A Tudor – qHTS Assay for Inhibitors of JMJD2A-Tudor Domain; Lysine-specific demethylase 4A (Homo sapiens), O75164; AlphaScreen JMJD2A-Tudor / H3K4me3 peptide binding; Potency, µM (series often up to 114 µM), usual class: inhibitors; 390,000 compounds, 4.4% hits; note: nearly all actives have a fitted effect of over 50% in size
PLK1 PBD inh – qHTS for Inhibitors of PLK1-PDB (polo-like kinase 1 - polo-box domain): Primary Screen; Serine/threonine-protein kinase PLK1 (Homo sapiens), P53350; Plk1 PBD binding of FITC phosphopeptide, fluorescence polarization; Potency, µM, usual class: inhibitors; 360,000 compounds, 2.8% hits; AID 720504, 2013; note: series mostly up to about 57 µM; nearly all actives have a fitted effect of over 65% in size
G9a inh – qHTS Assay for Inhibitors of Histone Lysine Methyltransferase G9a. Histone-lysine N-methyltransferase EHMT2 (Homo sapiens), Q96KQ7. 350,000 compounds, 8.8% hits. AID 504332, 2011. Potency, µM (doses to about 102 µM), hits mostly inhibitors. G9a H3K9 monomethylation, AlphaScreen, 2 h; note: nearly all actives have a fitted effect of over 75% in size
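Signal arises when biotinylated H3K9 peptide, once monomethylated, bridges streptavidin donor and antibody-captured acceptor beads. Enzyme at 20 nM was preincubated 15 min with test compounds; peptide 500 nM and SAM 20 uM then reacted for 2 h.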
ALOX12 inh – Primary qHTS assay for inhibitors of human arachidonate 12S-lipoxygenase (ALOX12): Round 2; purified 12hLO, xylenol orange hydroperoxide absorbance; Potency, µM (titrated, usually from 108 µM), hits mostly inhibitors; 580,000 compounds, 1.1% hits; AID 1671190, 2021
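Purified human 12hLO at 150 nM in 25 mM Hepes, 0.01% Triton X-100, pH 7.0, preincubated 15 min at room temperature with compound. Reaction started with 40 uM arachidonic acid, 30 min at room temperature. Hydroperoxide measured by Fe-xylenol orange, 573/405 nm absorbance ratio.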
Hits are given with their value; - = inactive; ? = inconclusive; . = no result given; ! = not active in a repeat; [ ] = another dose, or the depositor's remark. Rows were chosen to be rich in hits. Some 9% of all compounds tested hit in one or more screens of this group. Calls come from the whole dose curve; as a rule, active = well fitted curve in the direction sought with a large enough effect; inconclusive = small, poorly fitted or top-dose-only effect, or another doubt; inactive = no such curve, though single readings can be large; an effect the other way counts as inactive or inconclusive.

SMILES	BAZ2B block	HP1b binding inh	JMJD2A Tudor	PLK1 PBD inh	G9a inh	ALOX12 inh
Cc1cccn2c(Nc3ccccc3)c(-c3cccs3)nc12	-	-	?	.	-	-
O=C(O)Cc1ccc(C(=O)c2ccccc2)s1	-	-	-	-	18µM	?
O=[N+]([O-])c1cccc(CN2CCCCCC2)c1	-	-	-	-	-	-
CCc1c(C)nc(SCC(=O)N2CCCCC2CC)[nH]c1=O (configuration not stated)	-	-	-[11.4 µM]	24µM	.	-
CCC(=O)N1CCC(n2c(C)cnc2-c2cccnc2)CC1	.	.	.	.	.	-
C/C(=N/Nc1ccc([N+](=O)[O-])cc1)c1c[nH]c2ccccc12	40µM	?	?	-	?	?
S=c1[nH]nc(Cn2cnc3ccccc32)n1-c1ccccc1Cl	-	-	50µM	-	.	-
CC(C)(C)NC(=S)NNC(=O)c1ccc2ncccc2c1	-	-	-	-	-	-
CC(=O)Nc1ccc(S(=O)(=O)NC(CC(=O)N(C)Cc2ccccc2)C(C)C)cc1 (configuration not stated)	-	-	?	3.4µM	-	-
CN(C)c1ccc(/C=C(/NC(=O)c2ccccc2)C(=O)NCCCn2ccnc2)cc1	35.5µM	-	-	-	-[0.0925 µM]	.
O=C(Nc1cc(C(F)(F)F)ccc1N1CCOCC1)c1ccccc1	-	-	-	-	-[12.7 µM]	-
COc1ccc(NC(=O)c2ccc3c(SCC(=O)O)c4c(nc3c2)CCCC4)c(OC)c1	?	-	?	-	50µM	-
COCCNc1ncc(-c2ccc(OC)cc2)c2c1OCC2	.	.	.	.	.	-
CCOc1cc(NC(=O)C2CCCCC2)c(OCC)cc1NC(=O)c1ccco1	?	-	-	-	-	-
COc1ccc(C)cc1NC(=O)C(Sc1nnc2ccccn12)c1ccccc1 (configuration not stated)	-	-	-	-	-	-
O=C(CNC(=O)c1ccc(N2C(=O)c3ccccc3C2=O)cc1)OCC(=O)c1ccccc1	-	-	-	24µM	-	-
Cc1ccc(NC(=O)CCCn2cnc3c2c(=O)n(C)c(=O)n3C)cc1	.	.	.	.	.	-
O=S(=O)(NCc1ccccn1)c1ccccc1	-	-	8.91µM	-	-	-
O=C(NC1CCCCCCC1)c1cc(-c2ccccn2)nc2ccccc12	-	-	?	27µM	-	-
CCOc1cc(/C=N/Nc2cccc(C(=O)O)c2)ccc1OCC(=O)N1CCCCC1	?	-	-	?	32µM	-
CC(NC(=O)/C(C#N)=C\c1ccc(C(C)(C)C)cc1)c1ccccc1 (configuration not stated)	.	.	.	.	.	-
CCN(CC)CCNC(=O)c1cc2c(-c3cccc(OC)c3)nn(C)c2s1	-	-	-	-	79µM!	?
O=C(O)c1oc2ccccc2c1-n1cccc1	-	-	79.4µM	-	?	-
O=C(O)c1ccccc1/C=N/Nc1ccc(S(=O)(=O)N2CCCC2)cc1[N+](=O)[O-]	?	-	-	-	?	-
COc1cc(C(C)=O)ccc1OCc1cn(CC(=O)c2ccc(O)cc2)nn1	.	-	22µM	24µM	.	?
SMILES	BAZ2B block	HP1b binding inh	JMJD2A Tudor	PLK1 PBD inh	G9a inh	ALOX12 inh
CCCCCn1c(-n2nc(C)c(C)c2C)nc2c1c(=O)n(CC(=O)OC)c(=O)n2C	.	.	.	.	.	-
CCN1CC(C(=O)N2CCC(Sc3ccc(C)cc3)CC2)CC1=O (configuration not stated)	.	.	.	.	.	-
O=C(CCOc1ccccc1)OCC(=O)c1cc2ccccc2o1	-	-	-	-	?	-
C/C(=N\Nc1ccc2nncn2n1)c1ccco1	-	-	-	-	.	-
COC(=O)C1C(=O)C2=C(CC1C)NC(=O)CC2c1ccc(F)cc1 (configuration not stated)	-	-	-	-	-[12.7 µM]	-
O=C(NCC(c1ccco1)N1CCc2ccccc21)c1cccc([N+](=O)[O-])c1 (configuration not stated)	50µM	-	56µM	-	-[2.33 µM]	?
CCCOc1ccc(C(=O)CCN(C)C)cc1	.	.	.	.	.	-
